Shown are actives, neighbours in structure and some others; about 9.2% of the full set was active somewhere.
SMN2 splice enh: qHTS Assay for Enhancers of SMN2 Splice Variant Expression. HEK293 SMN2-luciferase splicing reporter, luminescence, 30-36 h. Potency, µM (series often up to 46.1 µM), for inactives: at the highest dose activity change, positive = activation, actives largely listed as activators. actives 2.8% (n = 210,000); note: % of control where 0% means no effect; nearly all actives have a fitted effect of over 55% in size
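HEK293 cells carry an SMN2 […]–luciferase reporter in which exon 7 inclusion puts luciferase in frame. Cells were plated 10-12 h before compound addition, then incubated 30-36 h at 37C. ONE-Glo luminescence was read; sodium butyrate at 4.5 mM final served as control.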
Rab9 prom act: qHTS Assay for Rab9 Promoter Activators; Huh7 Rab9 promoter-luciferase reporter, luminescence, 24 h; Potency, µM (doses to about 9.22 µM), for inactives: at the highest dose activation, negative = inhibition, actives largely listed as activators; actives 2.8% (n = 320,000); AID 485297, 2010; note: % of control where 0% means no effect; nearly all actives have a fitted effect of over 60% in size
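Rab9 promoter-driven luciferase in stably transfected Huh7 cells; 1500 cells/well rested 2 h, exposed to compound in DMSO for 24 h at 37 °C, 5% CO2. Luminescence read 10 min after adding luciferase reagent at ambient temperature.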
NPC1 promoter act: qHTS Assay for NPC1 Promoter Activators | actives 2.4% (n = 320,000) | Potency, µM (top dose mostly 9.22 µM), for the others: at the top dose activation, most hits filed as activators | Huh7 NPC1 promoter luciferase reporter, 24 h; note: % of control where 0% means no effect; nearly all actives have a fitted effect of over 60% in size
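Huh7 cells stably carrying NPC1 promoter–luciferase, plated in Opti-MEM with 10% FBS for 2 h, were exposed to compound in DMSO for 24 h at 37 °C; luciferase reagent was added for 10 min and luminescence read.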
FLuc modulator: qHTS profiling assay for firefly luciferase inhibitor/activator using purifed enzyme and Km concentrations of substrates (counterscreen for miR-21 project); Luciferin 4-monooxygenase (Photinus pyralis), P08659; purified FLuc, Km substrates, luminescence inhibition; Potency, µM (series often up to 57.5 µM), for the others: at the highest dose activity change, negative = inhibition, hits mostly inhibitors; actives 6.9% (n = 360,000); AID 588342, 2011;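 note: plate controls were vehicle for no effect and reference inhibitor for full effect; nearly all actives have a fitted effect of over 55% in size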
Target sequence (P08659 whole entry, looked up): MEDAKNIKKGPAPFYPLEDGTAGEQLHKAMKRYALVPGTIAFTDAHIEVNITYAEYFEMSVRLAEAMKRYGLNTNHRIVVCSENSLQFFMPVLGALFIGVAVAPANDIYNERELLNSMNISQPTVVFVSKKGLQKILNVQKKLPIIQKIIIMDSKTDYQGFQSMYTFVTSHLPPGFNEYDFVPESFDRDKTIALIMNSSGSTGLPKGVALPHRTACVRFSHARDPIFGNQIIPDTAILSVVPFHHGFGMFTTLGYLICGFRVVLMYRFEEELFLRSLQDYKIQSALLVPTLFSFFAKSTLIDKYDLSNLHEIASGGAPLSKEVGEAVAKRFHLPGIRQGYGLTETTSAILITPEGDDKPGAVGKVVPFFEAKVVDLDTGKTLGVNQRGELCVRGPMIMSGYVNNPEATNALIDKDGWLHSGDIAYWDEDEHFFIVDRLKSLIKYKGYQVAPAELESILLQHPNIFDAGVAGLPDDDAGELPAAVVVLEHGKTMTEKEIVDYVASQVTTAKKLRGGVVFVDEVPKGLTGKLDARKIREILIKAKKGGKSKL
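Purified P. pyralis luciferase, 10 nM final, with Km-level 10 uM D-luciferin and 10 uM ATP in 50 mM Tris acetate pH 7.5, 10 mM Mg acetate, 0.01% Tween-20, 0.05% BSA; 6-point qHTS titration about 60 µM downward; luminescence read.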
ELG1 repair inh: qHTS screen for small molecules that inhibit ELG1-dependent DNA repair in human embryonic kidney (HEK293T) cells expressing luciferase-tagged ELG1; HEK293T ELG1-luciferase reporter, luminescence, 16 h; DNA damage induced by 5-fluorouridine; Potency, µM (titrated, usually from 46.1 µM), without a hit: at the top dose activity change, negative = inhibition, hits mostly inhibitors; actives 2.3% (n = 330,000); note: % is set by controls: 0 for no effect and ±100 for the full control effect; nearly all actives have a fitted effect of over 55% in size
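Step one: seed 2,000 cells per well. Step two: pin-transfer compound or DMSO alongside 5-fluorouridine. Step three: incubate 16 hr, 37 °C, 5% CO2. Step four: add ONE-Glo, wait 30 min, read luminescence.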
ELG1 genotoxic: qHTS screen for small molecules that induce genotoxicity in human embryonic kidney (HEK293T) cells expressing luciferase-tagged ELG1. HEK293T ELG1-luciferase reporter, luminescence, 16 h. Potency, µM (series often up to 46 µM), inactives show top-dose activity change, positive = activation, hits mostly activators. actives 1.3% (n = 330,000). AID 504466, 2011; note: % of control where 0% means no effect; nearly all actives have a fitted effect of over 60% in size
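Genotoxicity was scored as increased ELG1-luciferase reporter signal, measured by ONE-Glo luminescence (30 min, room temperature). Compound or vehicle exposure of the HEK293T reporter cells lasted 16 hr at 37°C.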
Active calls of the source: *; u = inconclusive; x = not tested or not shown; [ ] = remark or other dose. Calls come from the whole dose curve; as a rule, active = well fitted curve in the direction sought with a large enough effect; inconclusive = small, poorly fitted or top-dose-only effect, or another doubt; inactive = no such curve, though single readings can be large; an effect the other way counts as inactive or inconclusive. Potency is the fitted concentration of half-maximal effect.

SMILES	SMN2 splice enh	Rab9 prom act	NPC1 promoter act	FLuc modulator	ELG1 repair inh	ELG1 genotoxic
CCCN(CC(=O)Nc1ccccc1C)C(=O)c1ccc(N2CCCCC2)c([N+](=O)[O-])c1	x	-5%	-10%	1%	-6%	-1%
O=C(c1cc2cc([N+](=O)[O-])ccc2oc1=O)n1cccn1	0%	4µM*	-4%	-3%	-13%	-2%
O=C(N/N=C/c1ccccc1)c1ccc(OCc2ccccc2)cc1	-23%	15%	1%	-2%	9%	u
S=C(Nc1ccc(Cl)cc1)N1CCCCC1	12%	1%	7%	12µM*	30%	1%
CCC(Sc1nc2c(sc3ccccc32)c(=O)n1CCc1ccc(OC)c(OC)c1)C(=O)N(CC)CC (centres undefined)	x	x	x	2%	x	x
C=CCn1c(SCC(=O)NCC(c2ccccc2)N(C)C)nnc1C1CCCCC1 (centres undefined)	x	-4%	0%	-2%	18%	4%
CC(=O)c1ccc(NC(=O)/C=C/c2ccc(C)o2)cc1	13µM*	x	x	7.6µM*	x	x
CCOC(=O)c1c(C)oc2c1C(=O)c1ccccc1C2=O	-69%	-13%	-2%	-8%	7.3µM*	-13%
COc1ccc(-c2cc(C(=O)NCc3cccnc3)no2)cc1	7%	u	u	12µM*	u	13%
COc1ccc(/C(N)=N/OC(=O)CCc2ccccc2)cc1	x	19%	9%	u	u	u
COc1ccc(Nc2nc(C(=O)N3CCc4cc(OC)c(OC)cc4C3)cs2)cc1	x	-5%	3%	-6%	16µM*	-9%
COC(=O)c1nnn(-c2cccc(C)c2)c1N	10%	x	x	1%	x	x
COC(=O)Cn1c(O)c(N=NC(=O)c2ccc3c(c2)OCO3)c2ccccc21	x	30%	u	0.95µM*	u	9%
O=C(Nc1ccc(Br)cc1Cl)c1ccc2c(=O)n3c(nc2c1)CCC3	x	3.5µM*	3.5µM*	21µM*	u	6.5µM*
COC(=O)c1[nH]c2ccc(C)cc2c1NC(=O)C1=COCCO1	16%	0%	0%	u	-15%	1%
COc1ccc2[nH]c(=O)c(CN(Cc3ccco3)C(c3nnnn3Cc3ccccc3)C(C)C)cc2c1 (centres undefined)	-22%	-5%	1%	0%	u	-27%
COc1cccc(NC(=O)CN2C(=O)C3(SCC(=O)N3c3cc(C)cc(C)c3)c3ccccc32)c1 (centres undefined)	x	x	x	-7%	x	x
O=C(COc1ccc(F)cc1)Nc1ccc2nc(SCC(=O)N3CCCC3)sc2c1	x	x	x	-11%	x	x
CCOc1ccc(-c2nc(CSCC(=O)N3CCN(c4cccc(OC)c4)CC3)c(C)o2)cc1	-97%	-8%	2%	24µM*	u	-9%
c1ccc(CN2CCN(CCCNc3ccc4nnc(-c5ccccc5)n4n3)CC2)cc1	-6%	-5%	-1%	-3%	18µM*	-11%
C(=N\Nc1ccc2ccccc2n1)/c1ccc2c(c1)OCCO2	-77%	-20%	-23%	0.067µM*	u	u
CCOCCCNC(=O)C(c1ccc(C)cc1)N(Cc1ccc2c(c1)OCO2)C(=O)c1ccc(NC(C)=O)cc1 (centres undefined)	11%	x	x	-2%	x	x
Cc1cccc(-n2ncc3c(N4CCCC4)ncnc32)c1	1.6µM*	0.63µM*	0.5µM*	0.95µM*	u	u
CCCNC1=C(N(C(C)=O)c2cccc(F)c2)C(=O)c2ccccc2C1=O	-110%	-38%	-33%	0%	4.6µM*	-13%
O=C(N/N=C/c1ccc(Br)s1)c1ccc([N+](=O)[O-])cc1	-29%	-25%	-22%	-2%	5.8µM*	-7%
SMILES	SMN2 splice enh	Rab9 prom act	NPC1 promoter act	FLuc modulator	ELG1 repair inh	ELG1 genotoxic
CCCN(CCC)C(=O)Cn1c(=O)n(-c2ccc(CC)cc2)c(=O)c2ccc(C(=O)NCCc3ccccc3)cc21	-5%	x	x	0%	x	x
CC1(C)CC(NC(=O)c2cccc(Cl)c2)CC(C)(C)N1	x	-3%	2%	0%	-20%	-4%
O=S(=O)(c1ccccc1)N1CCC2(CCCN(C(c3ccccc3)c3ccccc3)C2)CC1	-13%	x	x	x	x	x
COc1cc(OC)cc(C(=O)Nc2ccc(-c3nc4ccccc4s3)c(C)c2)c1	x	x	x	-8%	x	x
CCc1cccc(NC(=O)CCc2c(C)nc3c(c2C)c(=O)n(C)c(=O)n3C)c1	-16%	x	x	-9%	x	x
COc1ccccc1C(=O)Nc1cccnc1	x	0%	-6%	-2%	5%	3%
Cc1cc(-c2ccccc2)nc(N2CCC(C(=O)NCc3ccccc3Cl)CC2)n1	28µM*	14%	22%	-15%	u	u
O=C(O)c1cccc(CSc2nnc(Cc3ccccc3)o2)c1	16µM*	u	28%	19µM*	u	u
CS(=O)(=O)N1CCN(c2ccccc2NC(=O)c2ccc(-c3ccc(Br)cc3)o2)CC1	-13%	3%	1%	-12%	15µM*	-12%
CC(C)(C)c1ccccc1NC(=O)c1ccc2c(c1)SC1=NS(=O)(=O)CCN12	x	-4%	1%	-3%	21µM*	-11%
Nc1nc(-c2ccccc2)c(N=Nc2ccc(Cl)cc2)s1	-24%	-4%	-1%	-7%	3%	-1%
O=C(CSCCO)Nc1ccc(C2CCCCC2)cc1	-12%	-6%	-5%	12µM*	u	u
O=C(Nc1ccccc1)C(=O)Nc1ccccn1	4.5µM*	0.45µM*	u	1.7µM*	u	u
COc1ccc(N2CC(C)Cn3c2nc2c3c(=O)n(Cc3ccc(F)cc3)c(=O)n2C)c(OC)c1 (centres undefined)	-11%	-7%	-6%	1%	16µM*	-8%
CCC(=O)n1nc(-c2ccc(Cl)cc2)nc1NCc1ccccc1	11%	u	18%	-2%	u	21µM*
CCc1ccc(NC(=O)C(=O)NCC(c2cccnc2)N2CCN(Cc3ccccc3)CC2)cc1 (centres undefined)	x	x	x	-7%	x	x
O=C(N1CCN(c2ccccn2)CC1)C(Cl)(Cl)Cl	4µM*	14%	6%	-14%	u	1%
COc1ccc(CCNC(=O)c2ccc3c(Cl)c4c(nc3c2)CCCC4)c(OC)c1	-4%	x	x	u	x	x
COc1ccc(N2CCN(C(=O)c3nc(-c4ccc(Cl)cc4)n4c3CCCCC4)CC2)cc1	x	x	x	-3%	x	x
Cc1cc(Nc2ccccc2)nc2cc(O)ccc12	-6%	-7%	-3%	17µM*	u	3%
